# From the OligoGym collection
# Biological target: WDR33
# Experiment: pooled miR-30 sensor sort-seq; sequence = guide strand
# Conditions: shRNA
# Also: reference of the scale not given here.
row,Sequence,sensor-assay potency score (higher = more potent)
1,TACATCTCTAACATATTGCAAA,-1.19
2,TAAACTGTCCCTGTGGACCTGG,-0.115
3,TAGTATGGTCATTTGAGCCTGA,0.248
4,TTTATTTTGCATCCAAGCCTGC,-0.562
5,TTCAATTTTAAGTTGCTCCAGA,0.632
6,TTAGATTATATCGATCTCGCAT,0.262
7,TTGTAGTCTATGGTTTTTCGGT,-0.753
8,TAGGATTATTCAACATTCCTAT,-0.157

# Biological target: WDR34
# Experiment: as above
# Conditions: shRNA
row,Sequence,sensor-assay potency score (higher = more potent)
1,ATACAGACAAGACACCATCTGC,-0.609
2,TTGAGGGAGAGCTGCAGCGAAG,-1.68
3,AATTCTTGTTCAGCTCTCGGAT,-0.793
4,TGCTTGATCAAAACTGTGGGTT,-0.0783
5,TTGAACTCCAGACAGTAGACAG,-1.12
6,TTCTTGAGCTTGGTGCTCCGTG,-0.384
7,TTAAGCGTGCTCCAGTCCCCAT,-1.36
8,ATACTTGAGGGAGAGCTGCAGC,-0.787
9,TTTGCTTGATCAAAACTGTGGG,0.652
10,TTGCTTGATCAAAACTGTGGGT,-0.138
11,TTTCTGGAGATCAAACAGCTGC,-0.424
12,ATCTGCTGCTGCTCGGTCCAGT,-0.627
